The panel holds about 83,000 compounds, 20% with a hit somewhere; the sample as a whole holds those more often.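 Cell lines were cultured in 96-well plates, exposed to a single compound concentration, and assessed for percent growth 48 hours later.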 Unmarked numbers belong to inactive results. Active and inactive are the calls of the source.
test system: U251 CNS; experiment: NCI-60 one-dose screen, 48 h (100 = growth as untreated, 0 = no growth, -100 = all killed); details: 10 µM unless noted
Protocol: Growth inhibition of the U251 human tumor cell line is measured as a screen for anti-cancer activity. Cells are grown in 96 well plates and exposed to the test compound for 48 hours. Compounds are tested at a single concentration, which is 10^-5 M for most compounds. The reported endpoint is percent growth (GI% or GIPRCNT), where numbers from 0 - 100% represent growth inhibition, and numbers from -100% - 0 represent cell death. For example, a value of 40 represents 60% growth inhibition. A value of 0 means no net growth occurred over the course of the experiment. A value of -40 indicates 40% of cells at the beginning of the experiment died by the end of the experiment. A value of -100 means all cells are dead at the end of the experiment.
NCI-60 Human Tumor Cell Lines Screen was performed using the standard one-dose NCI protocol, which is described in more detail at https://dtp.cancer.gov/discovery_development/nci-60/default.htm.
Compounds with GIPRCNT values below 10 were considered active. Activity score was based on GIPRCNT using the following formula: […]
Score is 0 for GIPRCNT values of 100 or above, 50 for GIPRCNT values of 0, and 100 for GIPRCNT values of -100.

| Compound | growth |
| --- | --- |
| Cc1nc2ccc(Cl)cn2c1-c1nnc(SCc2ccc([N+](=O)[O-])cc2)o1 | 57.7% |
| COc1cc(/C(C)=C(\c2ccc(Cl)cc2)c2ccc(OCCN(C)C)cc2)ccc1F | 44.3% |
| Nc1n[nH]c2cccc(C#Cc3cccc(C(=O)Nc4cc(CN5CCOCC5)cc(C(F)(F)F)c4)c3)c12 | 51% |
| CC(C)c1ccc(Nc2ccc3c(OCCCN4CCN(C)CC4)cccc3n2)cc1 | 23.9% |
| N#Cc1c(NC(=O)NCc2ccccc2)sc2c1CCCCC2 | 24.8% |
| COc1cc2c(c(OC)c1OC)CCC(c1cccc(NC(=O)c3cccc(Br)c3)c1)O2 (stereo not given) | 93.5% |
| Cc1ccc(C(=O)/C(=C/c2ccc([N+](=O)[O-])cc2)SCc2ccc(Cl)cc2)cc1 | -56.3% (active) |
| C=C1C(=O)O[C@H]2[C@H]1CC/C(CNC(=O)/C=C/c1ccccc1)=C\CC[C@@]1(C)O[C@@H]21 | 46.1% |
| Cc1cnc(C(=O)Nc2nc3ccc(S(=O)(=O)Nc4ccc(C(C)(C)C)cc4)cc3[nH]2)cn1 | 18.9% |
| COc1cc2nc(-c3ccc(C(F)(F)F)cc3)cc(OCCCN3CCCC3)c2cc1OC | 50.6% |
| COc1cc(/C=C2\COc3ccc(-c4ccccc4)cc3C2=O)cc(OC)c1 | 75.8% |
| O=C(Cn1c[n+](CC(=O)c2ccc(-c3ccccc3)cc2)c2ccccc21)Nc1cccc2cccnc12 | 20.6% |
| CC(=O)CCC(=O)OCc1cc(=O)c(O)co1 | 107% |
| C=C(CBr)[C@@H]1CC[C@]2(COC(C)=O)CC[C@]3(C)[C@H](CC[C@@H]4[C@@]5(C)CCCNC(C)(C)[C@@H]5CC[C@]43C)[C@@H]12 | 37% |
| COc1ccc2nc(-c3ccc(-c4noc(-c5cc(OC)c(OC)c(OC)c5)n4)cc3)[nH]c2c1 | 25.1% |
| O=C1C=CC(=O)N1c1cccc(Cl)c1 | 99.2% |
| COc1ccc(CNCCN2C(=O)c3ccc4c5c(ccc(c35)C2=O)C(=O)N(CCNCc2ccc(OC)c(OC)c2OC)C4=O)c(OC)c1OC | -46.1% (active) |
| O=S(=O)(NCCCNc1nccc(-c2c(-c3cccc(F)c3)nc3sccn23)n1)c1cccc2ccccc12 | 59.1% |
| COc1ccc(/C=C/c2nc(Nc3ccc(S(=O)(=O)Nc4nc(C)cc(C)n4)cc3)c3ccccc3n2)cc1 | 69.7% |
| O=C1c2cccc3c(-c4ccc5c(c4)ncn5C4CCCCC4)ccc(c23)C(=O)N1CCO | 93.2% |

| Compound | growth |
| --- | --- |
| NS(=O)(=O)c1ccc(CCN2C(=O)c3cc(Cl)c(Cl)cc3C2=O)cc1 | 102% |
| CCN(CC)c1ccc(C(=O)c2ccccc2)cc1 | 87.2% |
| O=Cc1ccc(-c2cn3ccnc3c(-c3ccc4ncn(Cc5ccccc5)c4c3)n2)cc1 | 68% |
| Cc1cc2c(C(=O)NCC#N)cccc2n1-c1nc2c(c(NCc3ccccc3)n1)CCCC2 | -71% (active) |
| COc1ccc(/C=C/c2nc(Nc3cccc(NC(C)=O)c3)c3ccccc3n2)cc1 | 88.5% |
| CN1CCN(CCNc2nccc(-c3c(-c4cccc(O)c4)nc4sccn34)n2)S1(=O)=O | 94.2% |
| COc1ccc(/C=C2\COc3ccc(-c4ccccc4)cc3C2=O)c(OC)c1 | 84.6% |
| O=c1c2c(c(=O)n1O)c1c3ccc[nH]c3nc1c1nc3[nH]cccc3c12 | 64.6% |
| NC(=O)CSSCC(N)=O | 93.4% |
| CCOC(=O)c1nc2c3ccccc3ccn2c1C(=O)OCC | 105% |
| O=S(=O)(Nc1ccc(-n2cnc3cc(-c4ccc(O)cc4)ccc32)cc1)c1ccccc1 | 65.2% |
| Cc1nn(-c2ccccc2)c(Cl)c1/C=N\N=c1/sc2ccccc2n1C | 103% |
| O=C(/C=C/c1ccc[nH]1)c1ccc(-n2ccc(C(F)(F)F)n2)c(F)c1 | 88.7% |
| COc1ccc(C(=O)c2cc(OC)c(OC)c(OC)c2)cc1O | 20.5% |
| COc1cccc(C(=O)NNc2nc(Cl)nc(N3CCN(C(c4ccccc4)c4ccccc4)CC3)n2)c1 | 100% |
| Cc1ccc(C(=O)/C(=C\c2ccc([N+](=O)[O-])cc2)S(=O)Cc2ccc(F)cc2)cc1 (stereo not given) | -7.84% (active) |
| CCOC(=O)[C@@H]1CCCN(S(=O)(=O)c2ccc(S(=O)(=O)N(CC)CC)c(F)c2)C1 | 82.2% |
| O=C(NCCc1ccccc1)Nc1ccc2cc3ccc(NC(=O)NCCc4ccccc4)cc3nc2c1 | -26.4% (active) |
| NC1[C@H](c2c[nH]c3ccccc23)c2c([nH]c3ccccc23)[C@H]1c1c[nH]c2ccccc12 (stereo not given in full) | 100% |
| COc1ccc(C(C)=O)c(OC)c1 | 101% |

Reference: PubChem BioAssay (NCI)
